Source: PubChem BioAssay (Broad Institute)
Only some compounds are listed: those with a hit (about 0.61% of all), similar ones and a draw of the others.
Mtb BioA inh = inhibitors of Mycobacterium tuberculosis BioA enzyme; 0.096% of 360,000 active; inhibition, % at 9.99 µM; AID 602481; purified M. tuberculosis BioA enzyme, plate reader; in the data active means inhibition above about 40%
Yp Topo-I inh = blocks Yersinia pestis topoisomerase I activity | Y. pestis Topo-I cleavage product accumulation, plate reader | activity, % at 10 µM | 0.064% of 360,000 active; in the data active means activity above about 50%, passing the limit was not always enough
Vc quorum ag = inducers of Vibrio cholerae quorum light production without autoinducers; V. cholerae BH1578 lux reporter, luminescence, 6 h; activation, % at 18.7 µM; 0.16% of 350,000 active; AID 588436; in the data active means activation mostly above about 9.7%, no sharp cut-off
FadD28 FP inh = M. tuberculosis FadD28 bisubstrate binding inhibition | FadD28 bisubstrate probe binding, fluorescence polarization | inhibition, % at 12.5 µM | 0.22% of 360,000 active; in the data active means inhibition above about 8.5%, passing the limit was not always enough
TcdB inh = inhibitors of Clostridioides difficile toxin B glycohydrolase; TcdB glycohydrolase enzymatic assay, plate reader; inhibition, % at 9.99 µM; 0.24% of 350,000 active; AID 652162; in the data active means inhibition above about 10%
Starred values were filed as active, the others as inactive; i = inactive; u = inconclusive; x = no result given.

SMILES	Mtb BioA inh	Yp Topo-I inh	Vc quorum ag	FadD28 FP inh	TcdB inh
CCOC1=C/C(=C/c2c(N)n3nc(-c4ccccc4)sc3nc2=O)C=CC1=O	x	1	0	16*	-1
Cc1ccc(S(=O)(=O)N2CCC(C(=O)OCC(=O)NCCc3ccccc3)CC2)cc1C	x	11	1	-1	16*
O=C(Nc1ccc(Cl)cc1)c1nc[nH]c1C(=O)NCCN(CCNC(=O)c1[nH]cnc1C(=O)Nc1ccc(Cl)cc1)CCNC(=O)c1[nH]cnc1C(=O)Nc1ccc(Cl)cc1	-2	64*	i	0	x
Cc1ccc(C)c(C(=O)COC(=O)CNS(=O)(=O)c2ccccc2)c1	x	7	0	-3	1
CCNC(=O)C[C@H]1CC[C@@H]2[C@@H](COc3ccc(NC(C)=O)cc3C(=O)N2C)O1	-2	x	x	x	25*
CC1CN(C2CCCCC2)C(=S)NC1=O (stereo not given)	-1	-5	39*	-3	0
C/C(=N\NS(C)(=O)=O)c1ccccc1	0	-4	17*	-2	x
CCCNC(=O)N[C@@H]1CC[C@@H](CCn2cc(-c3cccc(F)c3)nn2)O[C@H]1CO	0	x	x	x	1
CCc1cccc2c(C(=O)COC(=O)[C@@H]3CC(O)CN3S(=O)(=O)c3ccccc3[N+](=O)[O-])c[nH]c12 (stereo not given in full)	1	2	i	11*	1
CC(=O)N(C)C[C@@H]1Oc2cc(-c3cccc(F)c3)ccc2S(=O)(=O)N([C@@H](C)CO)C[C@H]1C	0	x	x	x	-1
Cc1ccc(S(=O)(=O)NCCCC(=O)O)cc1	x	-14	0	-2	0
CC(=O)c1cccc(NC(=O)CCc2nnc3ccc(NCc4ccc5c(c4)OCO5)nn23)c1	x	73*	i	0	0
CS(=O)(=O)N(CC(=O)Nc1ccc(S(=O)(=O)N2CCOCC2)cc1)c1ccccc1Br	0	6	0	-2	32*
NC(=O)c1ccc(NC(=O)CSc2nnc(C3CC3)n2C2CC2)cc1	2	-4	i	-3	12*
C#CCOCCOCCOCCNc1nc(N2CCN(C(=O)CCCCCCCCCCNC(=O)[C@@H](CCSC)n3cc(CCO)nn3)CC2)nc(N2CCN(C(=O)CCCCCCCCCCNC(=O)[C@H](CCCN=C(N)N)n3cc(C[C@@H](C)CC)nn3)CC2)n1	-1	u	i	11*	x
C/C=C/c1ccc2c(c1)O[C@@H](CN(C)C(=O)c1cccc(F)c1)[C@@H](C)CN([C@H](C)CO)S2(=O)=O	7	x	x	x	0
C[C@@H]1CCCCO[C@H](CN(C)Cc2ccncc2)[C@@H](C)CN([C@@H](C)CO)C(=O)c2cc(NS(=O)(=O)c3ccc(F)cc3)ccc2O1	2	x	x	x	0
Cc1n[nH]c(C)c1N1C(=O)c2cccc3cc(Br)cc(c23)C1=O	58*	8	-1	0	x
CC(C)c1ccc(NC(=O)C(=O)C2C(=O)Nc3ccccc32)cc1 (stereo not given)	x	1	-2	15*	0
Cn1c(=O)cc2c3c(c(N4CCCCC4)ccc31)C(=O)c1ccccc1-2	-4	-16	-1	32*	0
CNc1nc(SCc2ccc(C)cc2)nc2c1CCCC2	2	5	4	-2	x
O=C(NN1C(=O)/C(=C/c2ccc(O)cc2)SC1=S)c1ccccc1O	-15	-3	0	19*	-3
O=C(C[C@H]1C=C[C@H](NC(=O)Cc2ccccn2)[C@@H](CO)O1)NCCCN1CCOCC1	0	x	x	x	-1
CC(=O)Nc1cccc2cc(O)ccc12	-3	-8	-1	-1	22*
O=S(=O)(NCC(c1cccnc1)N1CCc2ccccc2C1)c1ccccc1 (stereo not given)	2	12	0	-2	-1
SMILES	Mtb BioA inh	Yp Topo-I inh	Vc quorum ag	FadD28 FP inh	TcdB inh
O=C(CSc1ccc(Cl)cc1)N1CCOCC1	-3	-10	0	15*	x
CCNC(=O)C[C@@H]1CC[C@H]2[C@@H](COc3ccc(NC(C)=O)cc3C(=O)N2C)O1	-1	x	x	x	16*
COc1cc(/C=C/c2ccc3cccc(O)c3n2)cc(Br)c1OC	-1	-1	-1	0	1
CCC(=O)c1ccc(N2CCCC2)c(F)c1	-2	1	1	1	x
O=C(C[C@H]1CC[C@H](NS(=O)(=O)c2ccccc2)[C@H](CO)O1)N1CCC(Cc2ccccc2)CC1	x	x	x	x	-1
CC(C)C(C(=O)O)N1C(=O)/C(=C/C=C/c2ccco2)SC1=S (stereo not given)	x	-22	i	47*	x
CCN(CC)c1ccc(NC2CC(=O)N(CCc3ccc(OC)cc3)C2=O)cc1 (stereo not given)	-1	-4	i	8.7*	0
O=C(N/N=C/c1cc(Br)c(O)c(Br)c1)c1cc2c(ccc3ccccc32)o1	2	-8	0	25*	2
O=C(N[C@H]1CC[C@H](CCn2cc(-c3cccnc3)nn2)O[C@H]1CO)c1ccccc1F	7	x	x	x	0
CC[C@H](C)/C=C(C)/C=C/C1=CC2=C(Cl)C(=O)[C@](C)(OC(C)=O)C(=O)C2=CO1	7	-4	0	17*	x
O=C(c1ccc(N2CCOCC2)nc1)N1CCOCC1	-1	13	2	-2	1
C[C@@H]1CCCCO[C@H](CN(C)S(=O)(=O)c2ccc(F)cc2)[C@@H](C)CN([C@@H](C)CO)C(=O)c2cc(NC(=O)Nc3ccc(C(F)(F)F)cc3)ccc2O1	-1	x	x	x	1
N#Cc1c(SCC(=O)Nc2nc3ccccc3s2)sc2c(O)cc(=O)[nH]c12	0	-13	0	12*	1
CCOC(=O)C1CCCN(C(=O)C2COc3ccccc3O2)C1 (stereo not given)	1	5	i	-2	3
CC(C)c1ccc(NS(=O)(=O)c2cccc3cccnc23)cc1	0	18	i	-2	1
O=C1OCC/C1=C\c1ccc(O)cc1	0	0	i	-3	21*
O=C(c1cccnc1)N1C[C@@H]2[C@H](c3ccccc31)[C@H](CO)N2C(=O)C1CC1	-1	x	x	x	0
C[C@@H]1CN([C@@H](C)CO)C(=O)c2cc(/C=C/c3ccccc3)cnc2O[C@@H]1CN(C)C(=O)c1cnccn1	-3	x	x	x	3
C[C@@H]1CN([C@H](C)CO)C(=O)c2cc(NS(C)(=O)=O)ccc2O[C@@H]1CN(C)S(=O)(=O)c1ccc(F)cc1	-2	x	x	x	1
CC(C)CC#Cc1ccc2c(c1)O[C@@H](CN(C)Cc1ccncc1)[C@H](C)CN([C@H](C)CO)S2(=O)=O	-4	x	x	x	1
Cc1cccc(S(=O)(=O)N2C[C@@H](O)COC[C@@H]3O[C@H](CC(=O)NCc4ccncn4)CC[C@H]32)c1	1	x	x	x	0
Cc1noc(C)c1S(=O)(=O)Nc1ccc2c(c1)C(=O)N([C@H](C)CO)C[C@@H](C)[C@@H](CN(C)S(=O)(=O)c1cn(C)cn1)OCCCC[C@H](C)O2	0	x	x	x	-1
CCC(=O)N1[C@H](CO)[C@H](c2ccc(-c3cccc(OC)c3)cc2)[C@H]1CNC(C)=O	x	x	x	x	1
CC(C)NC(=O)N[C@@H]1C=C[C@H](CC(=O)NCc2ccc(Oc3ccccc3)cc2)O[C@H]1CO	-1	x	x	x	-2
O=C1c2ccccc2-c2onc3ccc(NCc4ccco4)c1c23	-7	33	i	12*	x
O=C(C[C@H]1C[C@@H]2c3cc(NC(=O)c4ccc5c(c4)OCO5)ccc3O[C@@H]2[C@@H](CO)O1)NCc1cccc(F)c1	5	x	x	x	20*
CCCC(=O)Nc1ccc2c(c1)OC[C@@H](C)N(Cc1cccc(F)c1)C[C@H](C)[C@H](OC)CN(C)C2=O	0	x	x	x	0
COc1ccc(C(=O)NC(C(=O)NCc2ccccc2OC)C(C)C)cc1 (stereo not given)	x	5	-2	-5	15*
O=C(CSc1ccc(-c2nc3ccccc3[nH]2)cn1)Nc1ccc(S(=O)(=O)N2CCCC2)cc1	x	1	i	22*	x
